Results on eight compounds are retold here after PubChem BioAssay (EPA / NIEHS).

“And” between values parts separate entries of the source, which are not always exact repeats. Equal values may be shown once. The source made the active and inactive calls. Rule for the calls: active = hit-call score of the fitted dose curve at least 0.9, where 1 is the maximum; inactive = score below 0.9.

Read-out in this assay: Collagen III, COL3A1 (gene 1281)
As to the kind of experiment: BSK_MyoF_CollagenIII: BioMAP Diversity Plus: MyoF Assay for Collagen III Biomarker Activity (AID 2284239). The following applies: primary human lung fibroblasts. In outline:
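ELISA read-out of collagen III from human lung fibroblasts after 24 h of chemical treatment. The DMSO control served as negative control and baseline, with values fitted in the positive direction.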
One may read the AC50 as the midpoint of the concentration-response curve, whichever way the signal moves. For `NS(=O)(=O)C(F)(F)C(F)(F)C(F)(F)C(F)(F)C(F)(F)C(F)(F)C(F)(F)C(F)(F)F`, the AC50 was 26.2 µM (active) and 28.7 µM (active).

In the case of `O=C(O)C(F)(F)C(F)(F)C(F)(F)C(F)(F)C(F)(F)C(F)(F)C(F)(F)C(F)(F)C(F)(F)F`, the AC50 was 26.2 µM (active) and 19.1 µM (active).

Regarding `O=C(O)C(F)(F)C(F)(F)C(F)(F)C(F)(F)C(F)(F)C(F)(F)C(F)(F)C(F)(F)F`, the AC50 is 46.8 µM (active) and 47.6 µM (active).

For the compound `Sc1ccccc1`, the outcome was inactive.

In the case of `O=C(O)C(F)(F)C(F)(F)C(F)(F)C(F)(F)C(F)(F)F`, the result was inactive.

As to `Oc1c(Cl)c(Cl)c(Cl)c(Cl)c1Cl`, the AC50 was 4.07 µM (active).

As for `O=S(=O)(O)C(F)(F)C(F)(F)C(F)(F)C(F)(F)F`, the outcome was inactive.

For `O=S(=O)(O)C(F)(F)C(F)(F)C(F)(F)C(F)(F)C(F)(F)C(F)(F)F`, the result was inactive.
